Laboratory results taken from PubChem BioAssay (NCI).
This is part of a sample that, as a whole, favours compounds with a hit. Of some 83,000 tested, about 20% had one in any assay.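 Treatment: one concentration, 48 hours, 96-well format. Scoring: percent growth, with anything below 10 considered active.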 Unmarked numbers belong to inactive results. Active and inactive are the calls of the source.

Columns and labels:
Experiment in all cases: NCI-60 one-dose screen, 48 h (100 = growth as untreated, 0 = no growth, -100 = all killed)
Conditions in all cases: 10 µM unless noted
[1] = system: DU-145 prostate
[2] = system: K-562 leukemia
[3] = system: MALME-3M melanoma
[4] = system: MDA-MB-231 breast
[5] = system: RXF 393 renal
[6] = system: SF-268 CNS
[7] = system: SF-295 CNS
[8] = system: SF-539 CNS
[9] = system: UACC-257 melanoma
[10] = system: M14 melanoma

| SMILES | growth [1] | growth [2] | growth [3] | growth [4] | growth [5] | growth [6] | growth [7] | growth [8] | growth [9] | growth [10] |
| --- | --- | --- | --- | --- | --- | --- | --- | --- | --- | --- |
| CCN(C(=O)c1ccc2c3c(cccc13)C=C2)c1ccccc1 | 113% | 82.7% | 90.1% | 103% | 102% | 107% | 93.6% | 97.4% | 97% | 94.5% |
| O=C1C2CC3C(CC2C(=O)[N]1[Sn]([c]1ccccc1)([c]1ccccc1)[c]1ccccc1)C1(Cl)C(Cl)=C(Cl)C3(Cl)C1(Cl)Cl (stereo not given) | -94.5% (active) | -30.8% (active) | -91.8% (active) | -94.7% (active) | -76.1% (active) | -88.7% (active) | -86.8% (active) | -99.9% (active) | -99.3% (active) | -94% (active) |
| Brc1ccc(SCN(CSc2ccc(Br)cc2)Cc2ccccc2)cc1 | 96.8% | 81.5% | 104% | 39.8% | 89.9% | 45.4% | 52.3% | 49.8% | 93.1% | 73.7% |
| CCOC(=O)c1c(-c2cc(OC)c(OC)c(OC)c2)csc1N | 101% | 45.5% | 92.1% | 105% | 93.2% | 94.5% | 65.4% | 94.7% | 104% | 89.8% |
| O=C(N/N=C/c1ccc2c(c1)OCO2)c1cnn2c1NC(c1ccccc1)C2 (stereo not given) | 60.9% | 29.8% | 55.1% | 53.2% | 6.73% (active) | 66% | 47.3% | 59.1% | 72.4% | 42.7% |
| O=C(CCc1nnc2sc(-c3ccccc3)nn12)c1nc2ccccc2[nH]1 | 106% | 5.84% (active) | 93.7% | 97.2% | 107% | 116% | 77.1% | 78.9% | 100% | 96.3% |
| Cn1c2c(cc(S(=O)(=O)c3ccccc3)c1=O)CCc1c-2cnn1-c1ccccc1Cl | 120% | 95.5% | 108% | 101% | 111% | 106% | 87.9% | 90.2% | 89.8% | 110% |
| O=C(NCc1cccnc1)c1ccc([N+](=O)[O-])o1 | -67.6% (active) | 22.1% | -61% (active) | 107% | -9.05% (active) | 33% | 20.8% | -30.9% (active) | -7.66% (active) | -81.2% (active) |
| C[C@@H](Oc1cc(-c2cnn(C3CC4(CCNCC4)C3)c2)cnc1N)c1c(F)ccc(Cl)c1Cl | 37.9% | -19.9% (active) | -67.6% (active) | -54% (active) | -31.5% (active) | -24.5% (active) | -10.2% (active) | -90.7% (active) | -89.5% (active) | -75.5% (active) |
| O=C1NC(=O)C2(CCCC2C(=O)O)N1 (stereo not given) | 120% | 98% | 140% | 105% | 117% | 109% | 99.8% | 101% | 86.7% | 106% |
| Cc1nc2cc(Nc3nc(Nc4ccc(F)cc4)nc(-c4cccs4)n3)ccc2n1Cc1ccccc1 | 75.2% | 43.1% | 77.6% | 69.1% | 25.9% | 63.7% | 51.9% | 59.9% | 57.5% | 53.1% |
| O=C(N/N=C(\CS(=O)(=O)c1ccccc1)c1cc2ccccc2oc1=O)c1ccccc1 | 111% | 109% | 110% | 99.4% | 132% | 99.2% | 101% | 103% | 94.6% | 110% |
| CCOC(=O)c1cc2c(n(C)c1=O)-c1cnn(-c3ccc(OC)cc3)c1CC2 | 117% | 104% | 95.1% | 97.9% | 102% | 99.8% | 91.7% | 90.1% | 93.6% | 106% |
| COc1ccc(OC)c(C2C(C#N)=C(N)Oc3cc(O)ccc32)c1 (stereo not given) | 107% | 83.4% | 85.9% | 99% | 92.1% | 98.2% | 83.3% | 104% | 99.9% | 100% |
| Cc1nc2cc(Nc3nc(NCCO)nc(Nc4ccc(F)cc4)n3)ccc2n1Cc1ccccc1 | 88.5% | 19.2% | 105% | 80.3% | 90.2% | 92.2% | 86.4% | 94.4% | 98.8% | 93% |
| O=C1CC(c2ccsc2)c2snc(-c3ccc(Cl)cc3)c2N1 (stereo not given) | 19.4% | 16.4% | 37.7% | 90% | 25.4% | 56.1% | 17.1% | 32.4% | 50% | 13.9% |
| O=C(COc1ccc(/C=C2\CSc3ccccc3C2=O)cc1)c1ccc(Cl)cc1 | 113% | 99.2% | 98.7% | 97% | 90.4% | 104% | 125% | 106% | 121% | 101% |
| COc1ccccc1/C=C/C(=O)/C=C/c1ccccc1O | -31.2% (active) | -6.29% (active) | -3.21% (active) | 4.57% (active) | -75.8% (active) | 1.68% (active) | -37.4% (active) | -63% (active) | 69.7% | -31% (active) |
| CCCN1CCN(c2ccc3nc(-c4ccc5nc(-c6ccc(C(F)(F)F)cc6)[nH]c5c4)[nH]c3c2)CC1 | -95.3% (active) | -51.4% (active) | -64.7% (active) | -86.9% (active) | -70.4% (active) | -70.2% (active) | -58.4% (active) | -94.6% (active) | 96.5% | -59% (active) |
| COc1ccc(C(=O)COc2cccc(/C=C3\CSc4ccc(C)cc4C3=O)c2)cc1 | 109% | 29.3% | 98.2% | 79.4% | 71.1% | 104% | 102% | 103% | 95.5% | 93.8% |

| SMILES | growth [1] | growth [2] | growth [3] | growth [4] | growth [5] | growth [6] | growth [7] | growth [8] | growth [9] | growth [10] |
| --- | --- | --- | --- | --- | --- | --- | --- | --- | --- | --- |
| O=C1c2[nH]cc(CN[C@@H]3CCCN3)c2C(=O)c2c1c(O)c1ccccc1c2O | -98.6% (active) | -81.5% (active) | -51.9% (active) | -96.7% (active) | -98.2% (active) | -88.2% (active) | 70.5% | -94.1% (active) | -64.9% (active) | -72.8% (active) |
| Cc1ccc(C)c2c1sc1nc3nc4sc5ccccc5n4c(=N)c3c(=O)n12 | 108% | 132% | 143% | 93.5% | 122% | 95.6% | 104% | 101% | 129% | 94.8% |
| Cc1ccccc1-c1cc(-c2ccc(Br)s2)[nH]c(=O)c1C#N | 110% | 90.3% | 88.9% | 100% | 106% | 104% | 95.1% | 112% | 104% | 93.6% |
| O=C(CCCCCCC(=O)Nc1ccc2c(c1)/C(=C/c1ccc[nH]1)C(=O)N2)NO | 4.55% (active) | 11.6% | 36.5% | 1.47% (active) | -30.8% (active) | -13% (active) | 6.46% (active) | 23% | 9.98% (active) | 3.6% (active) |
| COc1nc2c(cc1S(=O)(=O)c1ccccc1)CCc1c-2cnn1-c1cccc(Cl)c1 | 97% | 61.4% | 78.7% | 89.7% | 76.7% | 87.2% | 80.2% | 81.7% | 78.7% | 83.4% |
| Cc1nc2cc(Nc3nc(Nc4ccc(F)cc4)nc(N4CCCC4)n3)ccc2n1Cc1ccccc1 | -41.5% (active) | 0.0326% (active) | -61.6% (active) | -59.7% (active) | -83.5% (active) | -26.3% (active) | -26.8% (active) | -25% (active) | -22.7% (active) | -48.1% (active) |
| COc1cc(/C=C2\C(=O)Nc3ccccc32)cc(OC)c1O | 92.5% | 7.58% (active) | 118% | 63.1% | 71.3% | 78.3% | 60.6% | 68.8% | 62.6% | 53.6% |
| FC(F)(F)c1cc(CNc2nc(Cl)ncc2Br)cc(C(F)(F)F)c1 | 98.9% | 50.2% | 91.1% | 89% | 92.6% | 93.4% | 88.4% | 85% | 80.8% | 93.9% |
| Cc1nc2cc(Nc3nc(N4CCOCC4)nc(N4CCN(C)CC4)n3)ccc2n1Cc1ccccc1 | 114% | 90.3% | 106% | 100% | 101% | 96.2% | 95.2% | 91.3% | 99.2% | 110% |
| O=C(O)CCN1CCN(c2cccc(Cl)c2)CC1 | 118% | 99.8% | 107% | 116% | 105% | 117% | 87.4% | 89.1% | 94.6% | 109% |
| COc1cc(C(=O)N(C(C)C)C2CCCCC2)cc(OC)c1OC | 112% | 98.7% | 99.5% | 127% | 97.4% | 98.1% | 109% | 101% | 93.7% | 132% |
| O=C(Nc1ccc(Cl)c(Cl)c1)NC(CO)(CO)CO | 112% | 92.8% | 87.7% | 109% | 100% | 97.8% | 94.4% | 103% | 97.5% | 97.4% |
| Cc1nn(CC(=O)O)c2c1C(=O)CC(C)(C)C2 | 118% | 123% | 118% | 114% | 117% | 103% | 102% | 102% | 96.9% | 93.2% |
| Cc1nc2ccc(Cl)cc2n1C | 115% | 92.4% | 106% | 118% | 101% | 103% | 104% | 106% | 100% | 106% |
| Nc1nc(N)c(N=Nc2c(Br)cc(S(N)(=O)=O)cc2Br)c(N)n1 | 109% | 51.1% | 111% | 105% | 107% | 100% | 94.9% | 112% | 98.7% | 87.8% |
| COc1nc2c(cc1S(=O)(=O)c1ccccc1)CCc1c-2cnn1-c1ccccc1 | 95.4% | 54.1% | 69.2% | 89.2% | 94.4% | 86.8% | 84.9% | 79% | 78.2% | 80.7% |
| O=S(=O)(/N=C1C=C/C(=N\S(=O)(=O)c2ccccc2)c2ccccc2\1)c1ccccc1 | 117% | 91.8% | 107% | 98.3% | 107% | 104% | 116% | 123% | 95.1% | 112% |
| O=C(C[Si](CC(=O)c1cccc(C(F)(F)F)c1)CC(=O)c1cccc(C(F)(F)F)c1)c1cccc(C(F)(F)F)c1 | 33.2% | 4.55% (active) | 77.2% | 86.3% | 102% | 40% | 2.69% (active) | 107% | 81.8% | 89.4% |
| Cc1cc(=O)c2c(C)ccc(C)c2[nH]1 | 115% | 109% | 102% | 99.3% | 90.7% | 96.8% | 91.4% | 107% | 80.5% | 97.8% |
